For 36 compounds, Potency results are on record in PubChem BioAssay (Tox21).

Structures are written as SMILES. “And” between values parts separate entries of the source, which are not always exact repeats. Equal values may be shown once. Inconclusive results are not listed. Where a call stands in place of a potency, no number is given. Some structures have more than one record in an assay (separate samples or runs), and their calls can disagree. The source made the active and inactive calls. Calls come from the whole dose curve; as a rule, active = well fitted curve in the direction sought with a large enough effect in the repeat runs; inconclusive = weak or mixed curves; inactive = no such curve, though single readings can be large; an effect the other way counts as inactive or inconclusive. Residues, ends and D or L forms follow the SMILES beside them.
Potency is the fitted concentration of half-maximal effect.

Chain of Nuclear receptor subfamily 1 group I member 3 (Homo sapiens) (Q14994 whole entry, looked up): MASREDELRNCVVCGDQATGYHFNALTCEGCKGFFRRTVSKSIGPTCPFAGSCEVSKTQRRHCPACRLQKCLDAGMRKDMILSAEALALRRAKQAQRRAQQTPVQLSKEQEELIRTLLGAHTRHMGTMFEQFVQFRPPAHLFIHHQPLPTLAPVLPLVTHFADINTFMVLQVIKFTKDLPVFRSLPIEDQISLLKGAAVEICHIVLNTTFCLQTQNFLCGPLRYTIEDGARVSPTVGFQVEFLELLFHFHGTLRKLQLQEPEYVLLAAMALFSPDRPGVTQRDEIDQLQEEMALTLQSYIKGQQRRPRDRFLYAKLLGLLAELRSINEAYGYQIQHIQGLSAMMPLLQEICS

Tested on in one test: not listed separately
Briefly: qHTS assay to identify small molecule antagonists of the constitutive androstane receptor (CAR) signaling pathway - cell viability counter screen (AID 1224837). Note: nearly all actives have a fitted effect of over 45% in size. As to conditions: HepG2-CYP2B6-hCAR viability, CellTiter-Fluor, 23 h, co-treated with 50 nM CITCO; series mostly up to 92.4 µM. In a few lines: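 HepG2 cells stably carrying hCAR and CYP2B6-2.2kb reporter, stimulated with 50 nM CITCO and compounds at 15 concentrations for 23 h at 37 C. Viability measured by CellTiter-Fluor fluorescence.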
In the case of `C[C@]12C=CC(=O)C=C1CC[C@@H]1[C@@H]2[C@@H](O)C[C@@]2(C)[C@H]1CC[C@]2(O)C(=O)CO`, the Potency result was “inactive”.

`CC(=O)NS(=O)(=O)c1ccc(N)cc1`: the Potency entry is “inactive”.

Take `Nc1ccc(C(=O)O)cc1`: the Potency result was “inactive”.

`O=c1cc[nH]c(=S)[nH]1`: the Potency result is “inactive”.

Consider `C/C=C/c1ccc(OC)cc1`, for which the Potency entry was “inactive”.

In the case of `CCCCC1C(=O)N(c2ccccc2)N(c2ccccc2)C1=O`, the Potency result is “inactive”.

Consider `Cc1ccc(C)c(OCCCC(C)(C)C(=O)O)c1`, for which the Potency entry was “inactive”.

For `O=C(O)CCC(=O)O`, the Potency entry was “inactive”.

Turning to `CC(=O)Nc1nnc(S(N)(=O)=O)s1`, the Potency entry is “inactive”.

With `COC(=O)[C@H](Cc1ccccc1)NC(=O)[C@@H](N)CC(=O)O` (H-Asp-Phe-OMe), the Potency result is “inactive”.

As for `CCCC(CCC)C(=O)O`, the Potency entry was “inactive”.

Consider `COc1ccc2[nH]cc(CCNC(C)=O)c2c1`, for which the Potency entry was “inactive”.

`CC(=O)OCC(COC(C)=O)OC(C)=O`: the Potency result was “inactive”.

Regarding `Cn1c(=O)c2[nH]cnc2n(C)c1=O`, the Potency result was “inactive”.

Regarding `Nc1ccc(S(=O)(=O)c2ccc(N)cc2)cc1`, the Potency entry was “inactive”.

Turning to `OC(Cn1cncn1)(Cn1cncn1)c1ccc(F)cc1F`, the Potency result was “inactive”.

Regarding `C1N2CN3CN1CN(C2)C3`, the Potency result is “inactive”.

`CCCN(CCC)S(=O)(=O)c1ccc(C(=O)O)cc1`: the Potency entry was “inactive”.

As to `NNC(=O)c1ccncc1`, the Potency entry is “inactive”.

Take `Cn1cc[nH]c1=S`: the Potency entry was “inactive”.

Turning to `O=C1CN(/N=C/c2ccc([N+](=O)[O-])o2)C(=O)N1`, the Potency is 27.2 µM (active) and 21.7 µM (active) and 21.1 µM (active).

For the compound `CCCCOC(=O)CC(CC(=O)OCCCC)(OC(C)=O)C(=O)OCCCC`, the Potency result is “inactive”.

For `CCCCC(CC)COC(=O)/C=C/c1ccc(OC)cc1` (stereo not given), the Potency entry is “inactive”.

For the compound `CC(C)(Oc1ccc(C2CC2(Cl)Cl)cc1)C(=O)O` (stereo not given), the Potency result is “inactive”.

As for `OCCc1ccccc1`, the Potency entry is “inactive”.

For the compound `NC(N)=NC(=O)c1nc(Cl)c(N)nc1N`, the Potency entry was “inactive”.

In the case of `NC(=O)c1ccccc1O`, the Potency entry is “inactive”.

On to `CC1(C)[C@@H]2CC[C@@]1(C)C(=O)C2`, for which the Potency result was “inactive”.

On to `Cc1cc(=O)n(-c2ccccc2)n1C`, for which the Potency entry is “inactive”.

Take `CCOc1ccc(NC(=O)CC(C)O)cc1` (stereo not given): the Potency entry is “inactive”.

As to `NC(=O)c1cnccn1`, the Potency result is “inactive”.

Turning to `O=c1ccc2ccccc2o1`, the Potency entry was “inactive”.

`Cc1noc(NS(=O)(=O)c2ccc(N)cc2)c1C`: the Potency result is “inactive”.

Regarding `Cc1cc(=O)[nH]c(=S)[nH]1`, the Potency entry is “inactive”.

As for `Cc1ccccc1C(OCCN(C)C)c1ccccc1` (stereo not given), the Potency entry is “inactive”.

For `O=S(=O)(O)c1ccc2cc(O)ccc2c1`, the Potency entry is “inactive”.

The target of another test is Nuclear receptor subfamily 1 group I member 3 (Homo sapiens) (UniProt Q14994). Kind of test: qHTS assay to identify small molecule antagonists of the constitutive androstane receptor (CAR) signaling pathway (AID 1224838). Note: nearly all actives have a fitted effect of over 40% in size. The note with it: HepG2-CYP2B6-hCAR luciferase, CITCO-stimulated, 24 h; series mostly up to 92.4 µM. In a few lines:
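HepG2 cells stably carrying hCAR and a CYP2B6-2.2kb luciferase reporter, seeded 4 hrs before compound (15 concentrations). Stimulated with 50 nM CITCO for 24 hr at 37 C. ONE-Glo luminescence read after 30 min at room temperature.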
On to `C[C@]12C=CC(=O)C=C1CC[C@@H]1[C@@H]2[C@@H](O)C[C@@]2(C)[C@H]1CC[C@]2(O)C(=O)CO`, for which the Potency result was “inactive”.

With `CC(=O)NS(=O)(=O)c1ccc(N)cc1`, the Potency result is “inactive”.

For `Nc1ccc(C(=O)O)cc1`, the Potency entry is “inactive”.

On to `O=c1cc[nH]c(=S)[nH]1`, for which the Potency result was “inactive”.

Consider `C/C=C/c1ccc(OC)cc1`, for which the Potency entry is “inactive”.

Turning to `CCCCC1C(=O)N(c2ccccc2)N(c2ccccc2)C1=O`, the Potency result is “inactive”.

Regarding `O=C(O)CCC(=O)O`, the Potency result was “inactive”.

For `CC(=O)Nc1nnc(S(N)(=O)=O)s1`, the Potency entry was “inactive”.

As for `COc1ccc2[nH]cc(CCNC(C)=O)c2c1`, the Potency entry is “inactive”.

With `C1N2CN3CN1CN(C2)C3`, the Potency result is “inactive”.

In the case of `NNC(=O)c1ccncc1`, the Potency result was “inactive”.

For `O=C1CN(/N=C/c2ccc([N+](=O)[O-])o2)C(=O)N1`, the Potency result was “inactive”.

Turning to `CCCCOC(=O)CC(CC(=O)OCCCC)(OC(C)=O)C(=O)OCCCC`, the Potency result is “inactive”.

Consider `CCCCC(CC)COC(=O)/C=C/c1ccc(OC)cc1` (stereo not given), for which the Potency result is “inactive”.

Take `CC(C)(Oc1ccc(C2CC2(Cl)Cl)cc1)C(=O)O` (stereo not given): the Potency result is “inactive”.

On to `NC(N)=NC(=O)c1nc(Cl)c(N)nc1N`, for which the Potency is 61.5 µM (active) and 50.4 µM (active) and inactive.

On to `CC1(C)[C@@H]2CC[C@@]1(C)C(=O)C2`, for which the Potency result is “inactive”.

With `Cc1cc(=O)n(-c2ccccc2)n1C`, the Potency result is “inactive”.

As for `NC(=O)c1cnccn1`, the Potency entry is “inactive”.

As for `O=c1ccc2ccccc2o1`, the Potency entry is “inactive”.

As to `Cc1noc(NS(=O)(=O)c2ccc(N)cc2)c1C`, the Potency result is “inactive”.

With `Cc1cc(=O)[nH]c(=S)[nH]1`, the Potency entry is “inactive”.

Turning to `Cc1ccccc1C(OCCN(C)C)c1ccccc1` (stereo not given), the Potency entry is “inactive”.

`O=S(=O)(O)c1ccc2cc(O)ccc2c1`: the Potency entry is “inactive”.

The target is the same in another test. Kind of test: qHTS assay to identify small molecule agonists of the constitutive androstane receptor (CAR) signaling pathway (AID 1224839). Note: nearly all actives have a fitted effect of over 15% in size. The note with it: HepG2 hCAR CYP2B6-luciferase, agonist mode, 24 h; series mostly up to 92.4 µM. In a few lines:
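HepG2 cells stably expressing hCAR and a CYP2B6-2.2kb luciferase reporter were treated with compounds at 15 concentrations plus 0.75 uM PK11195 (final) for 24 h at 37 C; luminescence was read after ONE-Glo addition.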
With `C[C@]12C=CC(=O)C=C1CC[C@@H]1[C@@H]2[C@@H](O)C[C@@]2(C)[C@H]1CC[C@]2(O)C(=O)CO`, the Potency result was “inactive”.

`CC(=O)NS(=O)(=O)c1ccc(N)cc1`: the Potency entry is “inactive”.

With `Nc1ccc(C(=O)O)cc1`, the Potency result is “inactive”.

Turning to `O=c1cc[nH]c(=S)[nH]1`, the Potency entry is “inactive”.

As for `C/C=C/c1ccc(OC)cc1`, the Potency result was “inactive”.

On to `CCCCC1C(=O)N(c2ccccc2)N(c2ccccc2)C1=O`, for which the Potency result is “inactive”.

With `O=C(O)CCC(=O)O`, the Potency result is “inactive”.

Regarding `CC(=O)Nc1nnc(S(N)(=O)=O)s1`, the Potency result was “inactive”.

In the case of `COc1ccc2[nH]cc(CCNC(C)=O)c2c1`, the Potency result was “inactive”.

On to `C1N2CN3CN1CN(C2)C3`, for which the Potency entry is “inactive”.

Regarding `NNC(=O)c1ccncc1`, the Potency entry was “inactive”.

`Cn1cc[nH]c1=S`: the Potency entry was “inactive”.

As for `O=C1CN(/N=C/c2ccc([N+](=O)[O-])o2)C(=O)N1`, the Potency entry is “inactive”.

As to `CCCCOC(=O)CC(CC(=O)OCCCC)(OC(C)=O)C(=O)OCCCC`, the Potency was 17.4 µM (active) and 27.3 µM (active).

As for `CCCCC(CC)COC(=O)/C=C/c1ccc(OC)cc1` (stereo not given), the Potency result was “inactive”.

`CC(C)(Oc1ccc(C2CC2(Cl)Cl)cc1)C(=O)O` (stereo not given): the Potency entry is “inactive”.

For `NC(N)=NC(=O)c1nc(Cl)c(N)nc1N`, the Potency entry was “inactive”.

Take `CC1(C)[C@@H]2CC[C@@]1(C)C(=O)C2`: the Potency entry is “inactive”.

In the case of `Cc1cc(=O)n(-c2ccccc2)n1C`, the Potency result was “inactive”.

As to `NC(=O)c1cnccn1`, the Potency result was “inactive”.

For the compound `O=c1ccc2ccccc2o1`, the Potency entry was “inactive”.

For `Cc1noc(NS(=O)(=O)c2ccc(N)cc2)c1C`, the Potency entry is “inactive”.

Consider `Cc1cc(=O)[nH]c(=S)[nH]1`, for which the Potency result is “inactive”.

Regarding `Cc1ccccc1C(OCCN(C)C)c1ccccc1` (stereo not given), the Potency result is “inactive”.

Consider `O=S(=O)(O)c1ccc2cc(O)ccc2c1`, for which the Potency result was “inactive”.
